# Screening results from PubChem.
# Only some compounds are listed: those with a hit (about 0.41% of all), similar ones and a draw of the others.
# GAA inhib: qHTS Assay for Inhibitors of Human alpha-Glucosidase as a Potential Chaperone Treatment of Pompe Disease | Lysosomal alpha-glucosidase (Homo sapiens), P10253 | Potency, µM (series often up to 76.9 µM), for the others: top-dose activity change, negative = inhibition, actives largely listed as inhibitors | purified human GAA, 4-MU-alpha-glucoside fluorescence | actives 0.005% (n = 200,000);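 note: potency is the fitted concentration of half-maximal effect; plate controls were uninhibited enzyme wells for no effect and no-enzyme background for full effect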
#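 Compounds are titrated up to 77 uM against 4 nM human enzyme. Substrate 4-methylumbelliferyl-alpha-D-pyranoside (400 uM) reacts 20 min at room temperature in pH 5.0 buffer; liberated 4-methylumbelliferone is read at 440 nm.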
# GLA spleen mod: qHTS Assay for Inhibitors and Activators of Human alpha-Galactosidase From Spleen Homogenate. Potency, µM (doses to about 80 µM), for the others: top-dose activity change, negative = inhibition, usual class: inhibitors. human spleen homogenate, 4MU-alpha-Gal fluorescence, 40 min. actives 0.008% (n = 240,000). Alpha-galactosidase A (Homo sapiens), P06280;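 note: potency is the fitted concentration of half-maximal effect; 0% = enzyme with vehicle and -100% = no enzyme basal signal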
#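 Inhibition or activation of alpha-galactosidase in human spleen homogenate is scored by 4-MU fluorescence after 40 min at 37C, pH 5.0, with 1 mM substrate. AC50s come from concentration-response fitted to the Hill equation.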
# GLA inh pH 4.5: qHTS Assay for Inhibitors of Human alpha-Galactosidase at pH 4.5; Alpha-galactosidase A (Homo sapiens), P06280; purified enzyme, 4-MU-alpha-Gal fluorescence, pH 4.5; activity change, negative = inhibition, % at 105 µM; 230,000 tested, under 10 active; AID 1467, 2008;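 note: 0% = full activity with enzyme and -100% = basal without enzyme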
# Target sequence (P06280 whole entry, looked up): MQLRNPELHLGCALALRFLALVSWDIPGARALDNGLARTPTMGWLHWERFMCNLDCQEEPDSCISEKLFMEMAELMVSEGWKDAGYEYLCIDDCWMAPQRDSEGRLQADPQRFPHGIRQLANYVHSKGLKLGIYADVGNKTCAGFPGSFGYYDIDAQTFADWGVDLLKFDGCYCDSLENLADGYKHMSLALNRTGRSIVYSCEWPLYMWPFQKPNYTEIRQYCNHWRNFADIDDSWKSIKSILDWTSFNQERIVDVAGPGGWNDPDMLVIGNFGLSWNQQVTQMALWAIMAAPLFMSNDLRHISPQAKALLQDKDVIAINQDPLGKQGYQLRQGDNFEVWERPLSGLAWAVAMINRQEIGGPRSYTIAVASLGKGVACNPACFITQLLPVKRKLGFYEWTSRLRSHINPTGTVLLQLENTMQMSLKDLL
# GAA glycogen mod: qHTS Assay for Inhibitors and Activators of Human alpha-Glucosidase Cleavage of Glycogen; recombinant GAA, glycogen substrate, Amplex Red glucose oxidase fluorescence; Potency, µM (highest dose often 76.4 µM), without a hit: top-dose activity change, negative = inhibition, hits mostly inhibitors; actives 0.38% (n = 300,000);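 note: potency is the fitted concentration of half-maximal effect; 0% = full enzyme reaction and -100% = no-enzyme basal signal; the screen sought inhibitors and activators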
#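 Recombinant human enzyme (4 nM); glycogen substrate; 37 C, 40 min, pH 5.0. Readout: coupled glucose oxidase/Amplex Red fluorescence.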
# aGlu spleen mod: qHTS Assay for Inhibitors and Activators of Human alpha-Glucosidase From Spleen Homogenate; Lysosomal alpha-glucosidase (Homo sapiens), P10253; actives 0.006% (n = 240,000); human spleen homogenate, 4-MU-alpha-glucoside fluorescence; Potency, µM (series often up to 79.9 µM), for inactives: at the highest dose activity change, negative = inhibition, hits mostly inhibitors;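 note: potency is the fitted concentration of half-maximal effect; 0% = enzyme with vehicle and -100% = no enzyme basal signal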
#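 Compounds were titrated against alpha-glucosidase in spleen homogenate at pH 5.0, with 1 mM 4-methylumbelliferyl substrate for 40 min at 37 C. Reactions were quenched with pH 10 NaOH/glycine and fluorescence measured.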
# N370S GC: qHTS Assay for Inhibitors and Activators of N370S glucocerebrosidase as a Potential Chaperone Treatment of Gaucher Disease | Lysosomal acid glucosylceramidase (Homo sapiens), P04062 | N370S GC spleen homogenate, 4MU-glucoside fluorescence | Potency, µM (highest dose often 59.4 µM), inactives show at the highest dose activity change, negative = inhibition, hits mostly inhibitors | actives 0.092% (n = 330,000);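 note: potency is the fitted concentration of half-maximal effect; 0% = full enzyme activity and -100% = no enzyme basal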
# * marks the source's active call; other numbers are inactive results; ? = inconclusive; nt = no result given; [ ] = dose if it differs, or a comment. Calls come from the whole dose curve; as a rule, active = well fitted curve in the direction sought with a large enough effect; inconclusive = small, poorly fitted or top-dose-only effect, or another doubt; inactive = no such curve, though single readings can be large; an effect the other way counts as inactive or inconclusive.
SMILES,GAA inhib,GLA spleen mod,GLA inh pH 4.5,GAA glycogen mod,aGlu spleen mod,N370S GC
CCCCn1c(C)cc2cc(O)ccc21,1%,-5%,-6,32µM*,-5%,-2%
Oc1ccc(Nc2nc(-c3cccnc3)cs2)cc1,nt,nt,nt,18µM*,nt,7%
Oc1ccc(NC(=S)Nc2ccc(O)cc2)cc1,-5%,10%,7,3.1µM*,4%,?
CCN1CCCc2cc(CN(CCN3CCOCC3)C(=S)Nc3ccc(OC)c(OC)c3)ccc21,-4%,6%,0,?,0%,-20%
O=c1c(OC2OC(CO)C(O)C(O)C2O)c(-c2ccc(O)c(O)c2)oc2cc(O)cc(O)c12 (configuration not stated),-1%[15.4 µM],-5%,-3,13µM*,-1%,-13%
Cc1cc(C)c2c(-n3cccc3)c(C(=O)NCC(C)c3ccccc3)sc2n1 (configuration not stated),nt,nt,nt,2%[76.3 µM],nt,nt
CCOC(=O)c1c(CSc2ccccc2)n(C)c2cc(Br)c(OCC(O)CNC(CO)(CO)CO)cc12 (configuration not stated),-6%,-16%,-1,2%,-15%,14µM*
COc1cc(/C=N/NC(=O)NC2CCCCC2)cc(OC)c1O,nt,-4%,-10,-9%,-1%,7%
Oc1ccc(/C=N/Nc2cc(N3CCCC3)nc(N3CCCC3)n2)cc1,-11%,-3%,-2,25µM*,-10%,-17%
C=C1C2CC[C@]3(CCC4[C@@]5(C)CCC[C@@]4(CN(CCO)C5)[C@@H]3C2)[C@@H]1O (some centres not stated),nt,-1%,-4,nt,9%,-12%
Nc1cc(Br)c(N)c(Br)c1,4%,-7%,6,32µM*,-3%,-9%
Cc1cccc(C)c1NC(=O)CSCC(=O)c1ccc(O)c(O)c1,-20%,-4%,-2,11µM*,-10%,2%
COc1ccc2[nH]cc(CCNc3nc(-c4ccc(N(C)C)cc4)nc4ccccc34)c2c1,nt,23%,nt,nt,2%,?
CCc1nn(CC(=O)NCCCc2ccccc2)c(=O)c2cc3ccccc3n12,nt,nt,nt,8%[76.3 µM],nt,nt
O=C(N/N=C/C1CC=CCC1)c1ccccc1O (configuration not stated),-10%,-1%,5,32µM*,-7%,0%
COc1ccc(-c2cnnc(N/N=C/c3ccc(O)c(O)c3)n2)cc1,-2%,-5%,-7,11µM*,-9%,-13%
CCc1cc2c(Nc3ccccc3O)nc(C)nc2s1,nt,nt,nt,-18%[15.3 µM],nt,-4%
Nc1[nH]nc2nc3ccccc3cc12,-1%,6%,-1,?,-4%,9%
O=C(NCCn1cc(SCc2ccc(F)cc2)c2ccccc21)c1cccs1,nt,nt,nt,-1%[76.3 µM],nt,nt
CCCCN(CC)S(=O)(=O)c1ccc(C(=O)N(CCCN(C)C)c2nc3cc(C)cc(C)c3s2)cc1,-5%,-2%,-5,16%,5%,?
CCOc1ccc(OCC)c(S(=O)(=O)NNC(=O)c2c(C)nc3ccccn23)c1,-3%,0%,-8,8%,-8%,-1%
Cc1cc(C)c(S(=O)(=O)/N=C2\C=CC(=O)C(Cl)=C2)c(C)c1,?,-3%,0,12µM*,-2%,-1%
